A short description of assay [1]: Confirmatory screen GU Rhodamine qHTS for Zika virus inhibitors qHTS (AID 1347157). Further: nearly all actives have a fitted effect of over 70% in size. Further: potency means the concentration at half of the fitted maximal effect.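 On activity change, negative = inhibition: plate controls were no-inhibitor wells for no effect and no-enzyme wells for full effect.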 An outline of the steps:
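Enzyme 25 nM in Tris-HCl pH 8.0 + 0.01% Tween 20; compounds up to 114 microM, 15 min RT dark; + Rhod110 substrate 1.5 microM; read t0 and 15 min; delta fluorescence → % inhibition → 4-parameter Hill fit.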
On the technique in general: Quantitative high-throughput screening tests each substance at several concentrations.

Assay [2] is described as follows: ZIKV-mCherry secondary qHTS for Zika virus inhibitors (AID 1347158). Further: potency means the concentration at half of the fitted maximal effect. Conditions: Vero cells, ZIKV-mCherry infection imaging, 48-72 h. An outline of the steps: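 Compounds were tested in Vero monkey kidney cells infected with recombinant mCherry-expressing Zika virus at MOI 1 for 48-72 h at 37 °C. Fixed cells were nuclear-stained and imaged, and infection rate was taken as the fraction of mCherry-positive cells.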

A short description of assay [3]: Confirmatory screen NINDS Rhodamine qHTS for Zika virus inhibitors (AID 1347161). Further: nearly all actives have a fitted effect of over 60% in size. Further: potency means the concentration at half of the fitted maximal effect.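 On activity change, negative = inhibition: purified Zika NS2B-NS3 protease with linked NS2B cofactor domain and Rhodamine110 peptide substrate; series mostly up to about 110 µM; plate controls were no-inhibitor control for no effect and no-enzyme control for full effect.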 A digest of the protocol:
(§1)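 Rhodamine110-peptide cleavage (1.5 µM substrate) by 25 nM linked NS2B-NS3 enzyme at pH 8.0 (Tris, Tween 20), after 15 min RT preincubation with compounds; 15-min fluorescence change normalized to controls and Hill-fitted.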

The test system of assay [4] is Zika virus NS2B-NS3 protease (linked). As to the kind of experiment: 384 well plate NINDS AMC confirmatory qHTS for Zika virus inhibitors (AID 1347163). Further: potency means the concentration at half of the fitted maximal effect; nearly all actives have a fitted effect of over 50% in size. Conditions: Recombinant NS2B-NS3 protease, Ac-VKTGKR-AMC fluorescence. A digest of the protocol: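 Fluorescence at 355/460 nm was read after 25 minutes of cleavage of 30 microM Ac-VKTGKR-AMC at room temperature, in the dark. Before substrate addition, compounds (up to 1 mM final) sat ~15 minutes with 5, 30 or 60 nM linked protease. Signals were normalized to no-enzyme and no-inhibitor wells.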

For assay [5], the system named is Zika virus NS2B-NS3 protease (linked construct). Put plainly: 384 well plate NINDS Rhodamine confirmatory qHTS for Zika virus inhibitors (AID 1347164). Further: nearly all actives have a fitted effect of over 65% in size. Further: potency means the concentration at half of the fitted maximal effect.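 On activity change, negative = inhibition: top concentration of the series differs between compounds; plate controls were no-inhibitor control for no effect and no-enzyme control for full effect.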 An outline of the steps: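 Compounds are incubated about 15 minutes with linked protease (5, 30 or 60 nM final). Rhodamine 110-tagged Ac-LKRR substrate (10 microM final) is added and fluorescence measured after 25 minutes.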

For assay [6], the system named is Zika virus NS2B-NS3 protease (unlinked complex). Put plainly: Primary screen GU Rhodamine qHTS for Zika virus inhibitors: Unlinked NS2B-NS3 protease assay (AID 1347159). Further: nearly all actives have a fitted effect of over 60% in size. Further: potency means the concentration at half of the fitted maximal effect. An outline of the steps: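 Percent inhibition came from the 15-min rise in Rhodamine110 fluorescence (1.5 microM substrate, ~15% conversion), normalized to no-inhibitor and no-enzyme wells and Hill-fitted. Unlinked protease, 25 nM, pH 8.0 Tris buffer; compounds up to 114 microM, 15-min preincubation.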

Assay [7] concerns Zika virus NS2B-NS3 protease (linked construct). Put plainly: Primary screen NINDS Rhodamine qHTS for Zika virus inhibitors (AID 1347160). Further: nearly all actives have a fitted effect of over 55% in size. Further: potency means the concentration at half of the fitted maximal effect. A digest of the protocol: as §1
A short description of assay [8]: OV-KATE Cancer Cell Toxicity qHTS against the NCATS CANVASS Library (AID 1347345). Further: on the % scale 0 is the no-effect control and ±100 the full control effect. An outline of the steps:
(§2)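 Following a 4 h pre-incubation of 1000 seeded cells, compounds were pinned in an 11-pnt dilution series and left for 72 h; viability then came from CellTiter-Glo.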

Assay [9] is described as follows: HPAF-II Cancer Cell Toxicity qHTS against the NCATS CANVASS Library (AID 1347346). Further: series mostly up to about 38 µM; on the % scale 0 is the no-effect control and ±100 the full control effect; nearly all actives have a fitted effect of over 55% in size. A digest of the protocol: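 First, HPAF-II cells are plated (1000 cells/well) and held 4 h at 37 degrees C. Next, compounds are pin-transferred as an 11-point series. After 72 h, CellTiter-Glo is added and luminescence measured.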
Assay [10] in a line: UWB1.289 Cancer Cell Toxicity qHTS against the NCATS CANVASS Library (AID 1347347). Further: series mostly up to about 38 µM; on the % scale 0 is the no-effect control and ±100 the full control effect; nearly all actives have a fitted effect of over 60% in size. An outline of the steps:
as §2

Assay [11] is described as follows: OV-SAHO Cancer Cell Toxicity qHTS against the NCATS CANVASS Library (AID 1347348). Further: series mostly up to about 38 µM; on the % scale 0 is the no-effect control and ±100 the full control effect; nearly all actives have a fitted effect of over 55% in size. A digest of the protocol: as §2
The nature of assay [12]: Panc-1005 Cancer Cell Toxicity qHTS against the NCATS CANVASS Library (AID 1347349). Further: series mostly up to about 38 µM; on the % scale 0 is the no-effect control and ±100 the full control effect; nearly all actives have a fitted effect of over 60% in size. A digest of the protocol: as §2
Assay [13] is described as follows: SW1088 Cancer Cell Toxicity qHTS against the NCATS CANVASS Library (AID 1347350). Further: series mostly up to about 38 µM; on the % scale 0 is the no-effect control and ±100 the full control effect; nearly all actives have a fitted effect of over 75% in size. A digest of the protocol: as §2
A short description of assay [14]: U-118MG Cancer Cell Toxicity qHTS against the NCATS CANVASS Library (AID 1347351). Further: series mostly up to about 38 µM; on the % scale 0 is the no-effect control and ±100 the full control effect. An outline of the steps:
as §2

Assay [15] can be described thus: COV-362 Cancer Cell Toxicity qHTS against the NCATS CANVASS Library (AID 1347352). Further: series mostly up to about 38 µM; on the % scale 0 is the no-effect control and ±100 the full control effect. An outline of the steps:
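First, 1000 cells go into each well and rest for 4 hours. Next, an 11-point dilution range is pinned in. Plates then incubate 72 hours before CellTiter-Glo addition and luminescence reading.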

Assay [16] is described as follows: Vero cells viability qHTS for Zika virus inhibitors (AID 1347167). Further: on the % scale 0 is the no-effect control and ±100 the full control effect. A digest of the protocol:
(§3)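 To flag cytotoxic protease inhibitors, viability is measured by ATP-dependent luminescence (CellTiter Glo) after cells attached overnight receive compound for 24 to 48 hours in DMEM with 4% FBS.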

A short description of assay [17]: HepG2 cells viability qHTS for Zika virus inhibitors (AID 1347168). Further: on the % scale 0 is the no-effect control and ±100 the full control effect. A digest of the protocol: as §3
Assay [18] is described as follows: Tertiary RLuc qRT-PCR qHTS assay for Zika virus inhibitors (AID 1347169). Further: top concentration of the series differs between compounds; on the % scale 0 is the no-effect control and ±100 the full control effect; nearly all actives have a fitted effect of over 55% in size. A digest of the protocol:
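Orthogonal cell-based infection assay using recombinant ZIKV-RLuc (Cambodian) in Vero cells; compound added prior to virus at MOI 1-2. Incubation lasts 48-72 hrs at 37 degrees C before live-cell Renilla substrate is added and luminescence measured.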
(In general: Quantitative PCR measures a nucleic acid by following its amplification.)

Assay [19] has as its system Zika virus NS2B-NS3 protease. As to the kind of experiment: Primary screen GU AMC qHTS for Zika virus inhibitors (AID 1347154).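 Further: 0% = no-inhibitor control and -100% = no-enzyme control; nearly all actives have a fitted effect of over 70% in size.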 An outline of the steps:
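Unlinked Zika NS2B hydrophilic domain/NS3 protease domain noncovalent complex (25 nM final) in 10 mM Tris-HCl pH 8.0, 0.01% Tween 20, with AMC peptide substrate. Fluorescence (ex 340, em 450 nm) change over 15 min, room temperature; percent inhibition fitted to 4-parameter Hill equation.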

In assay [20] the target is Lysine-specific demethylase 5B (Homo sapiens) (UniProt Q9UGL1). As to the kind of experiment: Optimization screen for KDM5B Histone Demethylases FDH coupled qHTS against the LOPAC library (AID 1347166). Further: 0% is about no effect. A digest of the protocol:
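KDM5BDeltaAP (200nM final) in 50mM HEPES pH 7.5, 0.01% Tween-20 was preincubated with compound for 10 min at room temperature. A substrate mix of 12.5uM H3K4Me3, 25uM a-ketoglutarate, ascorbate, Fe2+, NAD+ and formaldehyde dehydrogenase was then added. NADH fluorescence (340/450 nm) was read initially and after 30 min.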

Molecules are shown by their SMILES. Results filed as inconclusive are left out. Values without a mark were called inactive. Active and inactive are the calls of the source. The call rests on the fitted dose curve; in most records, active means well fitted curve in the direction sought with a large enough effect; inconclusive means small, poorly fitted or top-dose-only effect, or another doubt; inactive means no such curve, though single readings can be large; an effect the other way counts as inactive or inconclusive.

Lysine-specific demethylase 5B (Homo sapiens), sequence (Q9UGL1 whole entry, looked up): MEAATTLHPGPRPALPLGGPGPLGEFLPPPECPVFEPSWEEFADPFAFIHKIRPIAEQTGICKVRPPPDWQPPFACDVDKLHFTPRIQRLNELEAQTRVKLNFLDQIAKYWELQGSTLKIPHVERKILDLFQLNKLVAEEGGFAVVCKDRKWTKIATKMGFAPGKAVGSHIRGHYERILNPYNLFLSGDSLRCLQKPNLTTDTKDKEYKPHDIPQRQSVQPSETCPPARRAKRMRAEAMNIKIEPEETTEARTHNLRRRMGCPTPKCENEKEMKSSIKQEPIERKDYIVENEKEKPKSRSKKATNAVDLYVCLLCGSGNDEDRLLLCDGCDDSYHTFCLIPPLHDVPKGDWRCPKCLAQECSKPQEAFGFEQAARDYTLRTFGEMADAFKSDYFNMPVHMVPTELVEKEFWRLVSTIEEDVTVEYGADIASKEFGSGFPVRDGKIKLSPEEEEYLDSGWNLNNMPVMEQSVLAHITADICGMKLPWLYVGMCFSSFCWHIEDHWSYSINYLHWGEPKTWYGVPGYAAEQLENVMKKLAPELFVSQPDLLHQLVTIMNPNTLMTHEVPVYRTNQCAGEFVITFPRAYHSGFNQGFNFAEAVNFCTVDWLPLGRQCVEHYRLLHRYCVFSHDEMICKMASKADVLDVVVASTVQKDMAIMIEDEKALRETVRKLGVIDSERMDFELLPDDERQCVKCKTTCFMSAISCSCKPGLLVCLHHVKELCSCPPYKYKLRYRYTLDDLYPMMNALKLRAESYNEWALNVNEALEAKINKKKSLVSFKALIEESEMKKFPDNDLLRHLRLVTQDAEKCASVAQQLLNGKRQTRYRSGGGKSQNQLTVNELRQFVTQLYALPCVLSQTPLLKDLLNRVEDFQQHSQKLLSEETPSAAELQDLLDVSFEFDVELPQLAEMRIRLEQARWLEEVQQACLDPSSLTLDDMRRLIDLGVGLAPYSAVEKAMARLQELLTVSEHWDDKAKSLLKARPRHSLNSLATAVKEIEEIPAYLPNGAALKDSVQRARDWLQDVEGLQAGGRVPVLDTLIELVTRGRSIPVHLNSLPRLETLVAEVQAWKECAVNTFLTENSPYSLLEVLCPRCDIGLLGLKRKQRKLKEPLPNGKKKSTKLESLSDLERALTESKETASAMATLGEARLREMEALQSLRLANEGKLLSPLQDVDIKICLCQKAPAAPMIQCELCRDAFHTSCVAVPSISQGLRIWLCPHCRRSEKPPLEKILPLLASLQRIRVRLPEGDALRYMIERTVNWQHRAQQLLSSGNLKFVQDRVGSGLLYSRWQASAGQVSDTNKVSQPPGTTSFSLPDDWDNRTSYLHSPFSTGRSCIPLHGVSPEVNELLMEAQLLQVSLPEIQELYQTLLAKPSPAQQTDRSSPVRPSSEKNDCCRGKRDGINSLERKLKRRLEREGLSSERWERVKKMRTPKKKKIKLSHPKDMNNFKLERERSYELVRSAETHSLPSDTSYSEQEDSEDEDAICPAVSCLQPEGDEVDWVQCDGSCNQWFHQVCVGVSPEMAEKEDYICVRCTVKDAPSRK

Regarding `CC(=O)c1c(O)c(C)c(O)c(Cc2c(O)c3c(c(C(=O)/C=C/c4ccccc4)c2O)OC(C)(C)C=C3)c1O`, the Potency in assay [1] was 5.62 µM (active); in [2] it was 3.55 µM (active); in assay [3] it was 17.8 µM (active); in assay [4], 63.1 µM (active); in [5] it was 31.6 µM (active).
As to `C=C(C)[C@H]1O[C@H]2CC[C@@]3(C)[C@@](O)(CC[C@H]4[C@@H]5OC(C)(C)[C@H]6C[C@@H]7C(=C)Cc8c(Cl)cc9[nH]c(c5c9c8[C@@]76O)[C@@]43C)[C@]23O[C@@H]3[C@H]1O`, the Potency result in assay [6] and in [7] was “inactive” in each case.
Regarding `COc1ccc2[nH]cc(CCN)c2c1`, the Potency result in assay [7] is “inactive”. The compound was called inactive in assay [8], in assay [9], in assay [10], in assay [11], in assay [12] and in [13]. Besides, the outcome in assay [14] and in [15] was inactive.
Regarding `O=c1ccc2[nH]cc(C3=CCNCC3)c2[nH]1`, in assay [3], the Potency is 44.1 µM (active). Besides, the compound was classed as inactive in [16] and in assay [17]. Further, the Potency entry in [18] is “inactive”.
Take `C[C@@]12C[C@@H](c3ccoc3)OC(=O)C1CC[C@]1(C)[C@H]2[C@H]2C=C[C@]1(O)C(=O)O2` (some centres not stated): the Potency entry in assay [6] and in assay [7] was “inactive” each time.
As to `COC(=O)C1(C)CCC(=O)C2(C)c3c(O)cc(C(C)C)cc3C(O)C(OC(C)=O)C12` (configuration not stated), the Potency entry in [6] was “inactive”.
On to `C[C@H]1O[C@@H](O[C@H]2C[C@@H](O)[C@]3(CO)C4C(CC[C@]3(O)C2)[C@@]2(O)CC[C@H](C3=CC(=O)OC3)[C@@]2(C)C[C@H]4O)[C@@H](O)[C@@H](O)[C@H]1O` (some centres not stated), for which the Potency entry in [6] and in assay [7] was “inactive” each time.
Turning to `c1ccc2c(c1)[I+]c1ccccc1-2`, the Potency entry in assay [19] and in assay [20] was “inactive” throughout.
Turning to `CC[C@H]1CN2CC[C@H]1C[C@H]2[C@H](O)c1ccnc2ccc(OC)cc12`, the Potency entry in assay [6] is “inactive”.
With `COC1=CC(=O)O[C@@H](/C=C/c2ccccc2)C1`, the Potency entry in assay [6] and in assay [7] was “inactive” in each case.
Regarding `C=C(CO)C(=O)O[C@H]1C/C(C)=C/CC/C(CO)=C/[C@H]2OC(=O)C(=C)[C@H]12`, the Potency entry in assay [6] and in assay [7] was “inactive” in each case.
In the case of `COC1CC(O[C@H]2CC[C@@]3(C)C(=CCC4C3C(O)[C@@H](O)[C@]3(C)[C@@H](C(C)=O)CC[C@]43O)C2)OC(C)C1OC1CC(OC)C(OC2OC(C)C(O)C(O)C2O)C(C)O1` (some centres not stated), the Potency entry in [6] and in assay [7] was “inactive” throughout.
As for `COC1CC(O[C@H]2CC[C@]3(C=O)C4CC[C@]5(C)[C@@H](C6=CC(=O)OC6)CC[C@]5(O)[C@@H]4CC[C@]3(O)C2)OC(C)C1O[C@@H]1O[C@H](CO)[C@@H](O)[C@H](O)[C@H]1O` (some centres not stated), the Potency entry in [6] and in [7] was “inactive” each time.
In the case of `CO[C@H]1CC=C2CCN3CCC4=C(CC(=O)OC4)[C@]23C1`, the Potency entry in assay [19] and in assay [20] was “inactive” throughout.
On to `CCC(C)(C#N)O[C@@H]1O[C@H](CO)[C@@H](O)[C@H](O)[C@H]1O` (some centres not stated), for which the Potency entry in [6] and in [7] was “inactive” each time.
On to `CN(C(=O)Cc1ccc(Cl)c(Cl)c1)C(CN1CCCC1)c1cccc(OCC(=O)O)c1` (configuration not stated), for which the Potency result in assay [19] and in assay [20] was “inactive” throughout.
For `COC1CC(=O)C23C(=O)NC(CC(C)C)C2C(C)=C(C)C(OO)C3/C=C(\C)CCC(O)C1O` (configuration not stated), the Potency result in assay [6] and in [7] was “inactive” in each case.
`COC1C(O)C(C)OC(OC2C(CO)O[C@@H](O[C@@H]3CC4CCC5C(CC[C@]6(C)[C@@H](C7=CC(=O)OC7)CC[C@]56O)[C@@]4(C)[C@H](O)C3)C(O)C2O)C1O` (some centres not stated): the Potency result in [6] and in [7] was “inactive” throughout.
As to `CO[C@H]1[C@H](O)[C@H](O[C@H]2CC[C@]3(C)C4CC[C@]5(C)[C@H](C6=CC(=O)OC6)CC[C@]5(O)C4CC[C@@H]3C2)O[C@@H](C)[C@@H]1O` (some centres not stated), the Potency result in assay [6] and in assay [7] was “inactive” in each case.
For `Oc1cc(Cl)c(Cl)cc1Cl`, the Potency entry in [1] was “inactive”. The activity change, negative = inhibition in assay [18] is -13.8% [at 5.25 µM].
Take `CC(C)[C@@]1(NC(=O)[C@@H]2C[C@@H]3c4cccc5[nH]cc(c45)C[C@H]3N(C)C2)O[C@@]2(O)[C@@H]3CCCN3C(=O)[C@H](Cc3ccccc3)N2C1=O`: the Potency result in assay [19] and in assay [20] was “inactive” each time.
Turning to `CCCN(CCC)C1CCc2cccc(O)c2C1` (configuration not stated), the Potency result in assay [19] and in assay [20] was “inactive” throughout.
With `CCCCCOc1cc2c(cc1-c1cc(/C=C/C(=O)O)ccc1O)C(C)(C)CCC2(C)C`, the Potency in [1] is 1.75 µM (active); in [6], 2.51 µM (active); in assay [7], 3.16 µM (active); in assay [3] it was 2.21 µM (active); in [4], 25.1 µM (active). Besides, the Potency entry in assay [5] is “inactive”. The compound was classed as inactive in [16] and in assay [17].
`OC1(c2ccc(Cl)cc2)c2ccccc2C2=NCCN21` (configuration not stated): the Potency result in [6] and in [7] was “inactive” in each case.
For the compound `CO[C@@H]1[C@H](O)[C@@H](O[C@@H]2C[C@H]3CC[C@@H]4C(CC[C@]5(C)[C@@H](C6=CC(=O)OC6)CC[C@]45O)[C@@]3(C)[C@H](O)C2)O[C@H](C)[C@@H]1O[C@@H]1O[C@H](CO)[C@@H](O)[C@H](O)[C@H]1O` (some centres not stated), the Potency entry in assay [6] and in [7] was “inactive” throughout.
Consider `N#CC(OC1OC(COC2OC(CO)C(O)C(O)C2O)C(O)C(O)C1O)c1ccccc1` (configuration not stated), for which the Potency entry in [6] and in assay [7] was “inactive” each time.
As to `CC(CCc1ccc(O)cc1)O[C@@H]1O[C@H](CO[C@H]2OC[C@](O)(CO)[C@H]2O)[C@@H](O)[C@H](O)[C@H]1O` (some centres not stated), the Potency entry in [6] and in assay [7] was “inactive” each time.
For `CCN1CC2(COC)C3[C@@H](OC)C4C1C3(C1C[C@]3(O)[C@H](OC(=O)c5ccccc5)C1[C@]4(OC(C)=O)[C@@H](O)[C@@H]3OC)[C@H](OC)C[C@H]2O` (some centres not stated), the Potency entry in assay [1], in [7], in [3] and in assay [18] was “inactive” throughout. Further, the Potency in [6] was 89.1 µM (active).
With `CN(C)CCc1c[nH]c2ccc(CN3CCN(C)S3(=O)=O)cc12`, the Potency result in assay [6] and in assay [7] was “inactive” in each case.

Values taken from PubChem BioAssay (NCATS).
